Records with an inconclusive call do not appear. Calls of active or inactive are those of the source. The call rests on the fitted dose curve; in most records, active means well fitted cell-killing curve with a large enough effect; inconclusive means small, poorly fitted or top-dose-only effect, or effect the other way; inactive means no such curve, though single readings can be large or run the other way.

The nature of test [1]: Quantitative High-Throughput drug screen in 47 multiple myeloma cell lines against the NCATS MIPE library collection: OCIMY1_PLB cell viability assay (AID 1918979). Further: nearly all actives have a fitted effect of over 35% in size. On viability: series mostly up to about 46 µM. The essentials:
(§1)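 Myeloma cells (500/well) treated with MIPE 4.0 compounds for 48 h at 37 °C, 5% CO2. Viability read as ATP via CellTiter-Glo luminescence after 5 min at RT; DMSO-only wells = 100%, media-only = 0% viability.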

Test [2] in a line: Quantitative High-Throughput drug screen in 47 multiple myeloma cell lines against the NCATS MIPE library collection: MM1S_ATCC cell viability assay (AID 1918980). Further: nearly all actives have a fitted effect of over 45% in size. The essentials: as §1
Test [3] is described as follows: Quantitative High-Throughput drug screen in 47 multiple myeloma cell lines against the NCATS MIPE library collection: L363_DSMZ cell viability assay (AID 1918984). Further: nearly all actives have a fitted effect of over 40% in size. The essentials:
as §1

Test [4] can be described thus: Quantitative High-Throughput drug screen in 47 multiple myeloma cell lines against the NCATS MIPE library collection: KMS34_JCRB cell viability assay (AID 1918985). Further: nearly all actives have a fitted effect of over 40% in size. In a few lines: as §1
Test [5] in a line: Quantitative High-Throughput drug screen in 47 multiple myeloma cell lines against the NCATS MIPE library collection: MM1R_ATCC cell viability assay (AID 1918981). Further: nearly all actives have a fitted effect of over 35% in size. In a few lines:
as §1

Test [6] in a line: Quantitative High-Throughput drug screen in 47 multiple myeloma cell lines against the NCATS MIPE library collection: KMS28PE_JCRB cell viability assay (AID 1918983). Further: nearly all actives have a fitted effect of over 35% in size. The essentials: as §1
Test [7] can be described thus: Quantitative High-Throughput drug screen in 47 multiple myeloma cell lines against the NCATS MIPE library collection: OPM1_PLB cell viability assay (AID 1918989). Further: nearly all actives have a fitted effect of over 40% in size. The essentials: as §1
Test [8] in a line: Quantitative High-Throughput drug screen in 47 multiple myeloma cell lines against the NCATS MIPE library collection: LP1_DSMZ cell viability assay (AID 1918982). Further: nearly all actives have a fitted effect of over 35% in size. The essentials: as §1
Test [9] can be described thus: Quantitative High-Throughput drug screen in 47 multiple myeloma cell lines against the NCATS MIPE library collection: OCIMY5_PLB cell viability assay (AID 1918988). Further: nearly all actives have a fitted effect of over 65% in size. The essentials:
as §1

The nature of test [10]: Quantitative High-Throughput drug screen in 47 multiple myeloma cell lines against the NCATS MIPE library collection: OCIMY7_PLB cell viability assay (AID 1918987). Further: nearly all actives have a fitted effect of over 65% in size. In a few lines: as §1
Potency means the concentration at half of the fitted maximal effect.

On to `Cc1ccc(-c2cc(C(F)(F)F)nn2-c2ccc(S(N)(=O)=O)cc2)cc1`, for which the Potency result in test [1] and in [3] was “inactive” throughout. In addition, the values for the Potency in test [2] and in test [4] were 20.9 µM (active) and 1.32 µM (active), respectively.
With `O=c1c(-c2ccc(O)cc2)coc2cc(O)cc(O)c12`, the Potency entry in [1] was “inactive”.
With `CC[C@@]1(O)C(=O)OCc2c1cc1n(c2=O)Cc2cc3c(CN(C)C)c(O)ccc3nc2-1`, the Potency in test [1] was 13.2 µM (active); in test [2], 0.166 µM (active); in test [5], 0.166 µM (active); in test [6], 0.935 µM (active); in [4], 3.32 µM (active); in test [7], 9.35 µM (active).
With `Cc1ccccc1N1C(=O)c2cc(S(N)(=O)=O)c(Cl)cc2NC1C` (configuration not stated), the Potency entry in test [1], in [2], in test [4] and in test [7] was “inactive” in each case.
In the case of `O=C(Nc1ccc([N+](=O)[O-])cc1Cl)c1cc(Cl)ccc1O`, the Potency is 2.96 µM (active) in [1]; 1.18 µM (active) in [2]; 1.66 µM (active) in test [5]; 1.05 µM (active) in test [3]; 1.66 µM (active) in test [4]; 0.833 µM (active) in test [7].
In the case of `NC(CO)C(=O)NNCc1ccc(O)c(O)c1O` (configuration not stated), the Potency in test [1] and in [4] was 26.4 µM (active) throughout. Moreover, the Potency result in test [3] and in [7] was “inactive” in each case.
With `CCC1(c2ccccc2)C(=O)NCNC1=O`, the Potency result in [1], in test [8] and in [4] was “inactive” throughout. The results for the Potency in test [2] and in test [7] were 1.05 µM (active) and 8.33 µM (active), respectively.
Take `CC1(C)O[C@H]2CC(=O)OC[C@]23[C@H]2CC[C@@]4(C)[C@H](c5ccoc5)OC(=O)[C@H]5O[C@]54[C@]2(C)C(=O)C[C@@H]13`: the Potency entry in test [1], in [2], in test [5], in [8], in [6] and in test [4] was “inactive” each time.
For `N[C@@H](Cc1c[nH]c2ccc(O)cc12)C(=O)O`, the Potency entry in test [1], in test [5], in [8], in test [3], in [4] and in test [7] was “inactive” in each case.
Consider `CCC1(C)CC(=O)NC1=O` (configuration not stated), for which the Potency entry in test [1], in test [2], in [5], in [6] and in test [4] was “inactive” each time.
On to `NCCS(=O)(=O)O`, for which the Potency entry in [1], in [2], in test [8], in [4] and in test [7] was “inactive” each time.
Turning to `CN(CCOc1ccc(NS(C)(=O)=O)cc1)CCc1ccc(NS(C)(=O)=O)cc1`, the Potency result in [1], in [5], in test [6], in [3] and in [4] was “inactive” throughout.
For `CCOC(=O)c1ncn2c1CN(C)C(=O)c1cc(F)ccc1-2`, the Potency result in [1] is “inactive”. The Potency in test [2] is 18.7 µM (active); in test [9], 20.9 µM (active).
For the compound `NCCc1cnc[nH]1`, the Potency entry in test [1], in test [9] and in test [7] was “inactive” in each case. In [5], the Potency was 1.87 µM (active).
Take `CN1CCN(CCCN2c3ccccc3Sc3ccc(Cl)cc32)CC1`: the Potency result in test [1] is “inactive”. The Potency was 9.35 µM (active) in test [2] and 3.32 µM (active) in test [3].
As to `CC12CC3CC(C)(C1)CC(N)(C3)C2`, in test [1], the Potency result was “inactive”. In addition, in test [2], the Potency was 18.7 µM (active).
Turning to `CC(C)(C)C(=O)Oc1ccc(S(=O)(=O)Nc2ccccc2C(=O)NCC(=O)O)cc1`, the Potency entry in test [1], in test [5], in test [3] and in test [4] was “inactive” each time.
For `CC(C)Cc1ccc(C(C)C(=O)O)cc1` (configuration not stated), the Potency result in test [1], in test [2], in test [3] and in [4] was “inactive” throughout.
For the compound `CC(CCc1ccc(O)cc1)NCCc1ccc(O)c(O)c1` (configuration not stated), the Potency in test [1] was 18.7 µM (active); in test [2], 10.5 µM (active); in test [5] it was 18.7 µM (active); in test [8] it was 20.9 µM (active); in test [3], 18.7 µM (active); in test [4], 9.35 µM (active). In test [9], the Potency was 20.9 µM (active).
Turning to `Nc1nc2c(ncn2COC(CO)CO)c(=O)[nH]1`, the Potency in test [1] was 18.7 µM (active); in test [3], 20.9 µM (active); in test [4], 23.5 µM (active); in test [10] it was 2.64 µM (active); in [7], 16.6 µM (active).
As for `O=C(CCCN1CCC(O)(c2ccc(Cl)cc2)CC1)c1ccc(F)cc1`, the Potency entry in test [1] was “inactive”. In addition, the values for the Potency in test [2] and in test [9] were 9.35 µM (active) and 18.7 µM (active), respectively.
Turning to `O=C(c1ccc(F)cc1)C1CCN(CCn2c(=O)[nH]c3ccccc3c2=O)CC1`, the Potency entry in test [1], in test [5], in [3], in test [4] and in test [7] was “inactive” in each case.

(Values after PubChem BioAssay (NCATS).)
